The whole screen tested about 360,000 compounds, of which about 1,300 (0.36%) were called active. The sample holds actives, similar compounds and a random draw of the others, so the mix is not that of the screen. No stated cut-off is given here; in the data, active means inhibition above about 19%; inactive means the rest.
system: T-cell receptor (TCR); assay: small molecules blocking TCR binding to CD3 – biochemical, fluorescence, TAMRA-labeled TCR probe, primary screen (AID 651800); details: at 9.4 µM, active compounds read high;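 further: recombinant mutant TCR 2C K166C tagged with TAMRA read by polarization; 0% = receptor in buffer alone and 100% = receptor with positive control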

Compound	inhibition
O=c1[nH]c(-c2ccccc2)cn1C1CCN(Cc2ccc(-c3nc4ccc(F)cc4nc3-c3ccccc3)cc2)CC1	12% (inactive)
Cc1ccc(NC(=O)C(=O)NCc2ccc(/C=N/NC(=O)c3c(C)nc4cc(C)ccn34)o2)cc1	5.69% (inactive)
COC(=O)c1c(-c2ccc(OC)cc2)c2c(c3c4cc(OC)ccc4n(S(=O)(=O)c4ccc(F)cc4)c13)C(=O)N(C)C2	-4.92% (inactive)
CC(C)CNc1cccc2c1S(=O)(=O)N[C@H](C)CO2	0.56% (inactive)
COc1ccc(-c2c(-c3cc(OC)cc(OC)c3)n(C)c3ccc(-c4ccn[nH]4)cc23)cc1	23.9% (active)
Cc1cc(NCCc2c[nH]c3ccccc23)ccc1Oc1cccnc1	-1.7% (inactive)
Cc1ccc(O)c(/C=N/NC(=O)COc2ccc3c(C)cc(=O)oc3c2)c1	35% (active)
O=C(NCc1ccccc1)[C@H]1CCCN1C(=O)[C@H]1CCCN1C(=O)c1cc(F)cc(F)c1	1.6% (inactive)
Cc1ccc(C)c(NC(=O)CN(C)C(=O)COc2ccc3ccccc3c2)c1	-2.17% (inactive)
COc1ccccc1N(CC(=O)Nc1c(C)n(C)n(-c2ccccc2)c1=O)S(=O)(=O)c1ccccc1	3.09% (inactive)
Cc1cc2ccccc2n1CCNC(=O)COc1ccc2ccccc2c1	60.3% (active)
CC(C)CNc1cccc2c1S(=O)(=O)N[C@H](CC(C)C)CO2	-1.27% (inactive)
CNC(=S)NNC(=O)c1cccn(Cc2ccccc2)c1=O	45.4% (active)
C=C1c2c(Cl)ccc(O)c2C(O)=C2C(=O)[C@]3(O)C(O)=C(C(N)=O)C(=O)[C@@H](N(C)C)[C@@H]3[C@@H](O)C12 (stereo partly specified)	33.5% (active)
CC[C@H](C)[C@H]1CNC(=O)C(=O)N1CC1CCN(CCc2ccc(OC)c(OC)c2)CC1	4.26% (inactive)
O=c1ccc2c(-c3ccccc3S(=O)(=O)O)c3ccc(O)c(O)c3oc-2c1O	33.4% (active)
COc1ccc(Br)cc1C(=O)NC(=S)Nc1cc(-c2nc3ccccc3[nH]2)ccc1C	55.2% (active)
Cc1ccc(NC(=O)N2c3ccccc3SC2c2ccco2)c(C)c1 (stereo unspecified)	1.82% (inactive)
CC(=NNC(N)=O)c1ccc(Cl)c(-n2cccc2)c1	-1.93% (inactive)
CC12CCC(C(=O)N(NC(=O)c3ccccc3O)C1=O)C2(C)C (stereo unspecified)	33.6% (active)
COC(=O)C(C(=O)OC)c1ccccc1NS(=O)(=O)c1cccc2ccccc12	6.59% (inactive)

Compound	inhibition
O=C1C(Cc2ccc(O)cc2)NC(=S)N1Cc1ccccc1 (stereo unspecified)	25.9% (active)
CCCCCCCCN1C(=O)[C@@H](CC(=O)NCCCC)C[C@@]2(C(=O)OC)C1=C[C@H](C(C)(C)C)O[C@@H]2C	4.32% (inactive)
Cc1ccc(C)c(CN2CCC(CNC(=O)C3CCCN(c4ncnc5c4nc4n5CCCCC4)C3)CC2)c1 (stereo unspecified)	-2.34% (inactive)
COc1ccccc1N(CC(=O)N/N=C(\C)c1ccccc1O)S(=O)(=O)c1ccc(C)cc1	26.6% (active)
CCOC(=O)N1CCN(C(=O)C[C@H]2C[C@@]3(C(=O)OC)C(=C[C@H](C4CCCC4)O[C@@H]3C)N(Cc3ccccc3)C2=O)CC1	8.81% (inactive)
Cc1[nH]nc2c1C(c1ccc(Br)cc1)NC2=O (stereo unspecified)	-1.49% (inactive)
COC(=O)[C@]12C[C@H](CC(=O)NCCCCc3ccccc3)C(=O)N(Cc3ccc4c(c3)OCO4)C1=C[C@H](C(C)(C)C)O[C@@H]2C	-0.56% (inactive)
Cc1ccc2nc(-c3ccc(CN4CCC(n5cc(-c6ccccc6)[nH]c5=O)CC4)cc3)c(-c3ccccc3)nc2c1	5.23% (inactive)
O=C(N/N=C/c1ccco1)c1ccc(C(=O)N/N=C/c2ccco2)o1	21.8% (active)
Oc1ccc(/C=N/N(Cc2ccccc2)c2ccccc2)cc1	7.05% (inactive)
C[C@@H]1ON(C)[C@H]2C[C@H]3c4cc(N5CCOCC5)ccc4CCN3C[C@@H]12	7.02% (inactive)
Cc1cc(OC(=O)NCCc2ccc(F)cc2)ccc1F	1.4% (inactive)
O=C(CCN1C(=O)c2ccccc2C1=O)NNC(=O)c1ccc(Cl)cc1Cl	-3.56% (inactive)
Cc1ccc2nc(-c3ccc(NC(=O)CN(C)S(=O)(=O)c4ccccc4)cc3)sc2c1	8.35% (inactive)
O=C(NNC1=NCCC1)c1cccc(S(=O)(=O)N2CCCCC2)c1	-7.2% (inactive)
O=S1(=O)c2c(cccc2N2CCCCC2)O[C@H](COCc2ccccc2)CN1C1CC1	2.48% (inactive)
COc1ccc(Cc2nnc(SCC(=O)c3cccc([N+](=O)[O-])c3)n2C)cc1	3.33% (inactive)
CCOc1c(OC)cccc1C(=O)NCC1(c2ccccc2)CCCC1	-3.45% (inactive)
CN(C)C(=O)N1CCN(C(=O)[C@@H](Cc2ccccc2)NC(=O)[C@H]2O[C@@H](n3ccc(N)nc3=O)[C@H](O)[C@@H]2O)CC1	-1.88% (inactive)
CSc1ccc(Oc2cccc3c2S(=O)(=O)N([C@H](C)c2ccccc2)C[C@@H](COCc2ccccc2)O3)cc1C	11.5% (inactive)
O=C(N/N=C/c1ccoc1)c1ccc(Cl)cc1Cl	2.14% (inactive)

Compound	inhibition
C=CCN=C1NC(c2ccccc2)C(C(=O)OC)=C(C)N1Cc1ccc(C(F)(F)F)cc1 (stereo unspecified)	-2.66% (inactive)
CCn1c(=S)[nH]c2cc(S(=O)(=O)N3CCOCC3)ccc21	1.36% (inactive)
COc1ccc(CCNC(=O)Nc2ccc3c(c2)c(=O)n(C)n3C)cc1OC	-9.13% (inactive)
CC1CCN(C(=O)c2ncn3c2C(=O)N[C@@H](C)C3)CC1	3.49% (inactive)
COc1cccc2c1C(=O)c1c(O)c3c(c(O)c1C2=O)CC(O)(C(C)=NNC(=O)c1ccc(Cl)c(Cl)c1)CC3OC1CC(N)C(O)C(C)O1 (stereo unspecified)	158% (active)
CC[C@H](NC(=O)[C@H](Cc1ccccc1)NC(=O)[C@H]1O[C@@H](n2cnc3c(=O)[nH]c(N)nc32)[C@H](O)[C@@H]1O)c1ccccc1	1.67% (inactive)
C[C@H]1[C@H](c2ccccc2)Oc2cc(Br)ccc2S(=O)(=O)N1Cc1cccc(F)c1	2.14% (inactive)
COC(=O)C1=C(C)N(Cc2ccc(C(F)(F)F)cc2)C(=NCc2ccc(C(F)(F)F)cc2)NC1c1cccc(Cl)c1 (stereo unspecified)	1.76% (inactive)
O=C(Nc1c(Cl)c(C2CC2)nn1-c1ccccc1)C(Cl)(Cl)Cl	4.25% (inactive)
Cc1ccc(S(=O)(=O)NCCC(=O)NNC(=O)C2COc3ccccc3O2)cc1 (stereo unspecified)	-2.9% (inactive)
CCOc1ccc(-n2c(O)c(/C=N/Nc3nnc(C)c(=O)[nH]3)c3ccccc3c2=O)cc1	43.9% (active)
CC(C)(C)C(c1nc2ccccc2[nH]1)n1c(Cc2csc3ccccc23)nc2ccccc21 (stereo unspecified)	5.18% (inactive)
COC(=O)[C@H](CC(C)C)NS(=O)(=O)c1c(F)cccc1F	-1.84% (inactive)
CC(=O)C1=C(C)N(Cc2ccc(Cl)cc2)C(=S)NC1c1ccc(F)cc1 (stereo unspecified)	3.88% (inactive)
CC(C)(C)n1nc(C2CC2)c(Br)c1NC(=O)c1ccccc1F	-0.36% (inactive)
COCCCNC(=O)C[C@H]1C[C@@]2(C(=O)OC)C(=C[C@H](C(C)(C)C)O[C@@H]2C)N(Cc2ccc3c(c2)OCO3)C1=O	3.16% (inactive)
Cc1noc(C)c1NC(=O)Nc1ccc2c(c1)C(=O)N([C@H](C)CO)C[C@H](C)[C@H](CN(C)Cc1ccncc1)OCCCC[C@@H](C)O2	7.13% (inactive)
O=C(N/N=C/c1cc([N+](=O)[O-])ccc1O)/C(=C\c1cccs1)NC(=O)c1ccccc1	30.9% (active)
O=C1CCCCC1C(=O)c1ccccc1 (stereo unspecified)	-0.19% (inactive)
CC(C)(C)C(=O)Nc1ccc(C(=O)N/N=C/c2ccccc2OC(=O)c2ccc(Cl)cc2Cl)cc1	33.2% (active)
CC(=O)NCc1ccc(S(=O)(=O)NC2CCN(Cc3ccccc3)CC2)cc1	0.98% (inactive)

Compound	inhibition
OC(CCl)CCl	2.99% (inactive)
COCCNC(=O)Nc1ccc2nc(-c3ccco3)c(-c3ccco3)nc2c1	48% (active)
CN(C)C(=O)c1cccn(Cc2cccc(C(F)(F)F)c2)c1=O	4.33% (inactive)
COc1ccc(C2=CN(Cc3ccccc3)C(c3ccc(OC)cc3)CC2=O)cc1 (stereo unspecified)	-0.11% (inactive)
CC1(C)CC(=O)C=C(NCCN2CCNCC2)C1	5.49% (inactive)
COc1ccc(C(=O)NNc2cc(C)nc(NNC(=O)c3ccc(OC)cc3)n2)cc1	19.4% (active)
COCc1cc(N2CCN(C(=O)OC(C)(C)C)C[C@@H]2C)ccc1N1CCN(Cc2ccccc2)[C@H](C)C1	-5.69% (inactive)
COC(=O)c1cc2c(c3c4cc(F)ccc4n(S(=O)(=O)c4ccccc4)c13)C(=O)N(Cc1ccccc1OC)C2	2.91% (inactive)
Cc1ccc(CNC(=O)Cc2cn(C)c3ccccc23)cc1	6.02% (inactive)
CC1(C)OC(=O)C2=C(CC(CCc3ccccc3)OC2c2ccc(Cl)cc2)O1 (stereo unspecified)	0.34% (inactive)
CC(Sc1nnc2c(n1)C1CCC2(C)C1(C)C)C(=O)Nc1ccccc1 (stereo unspecified)	1.84% (inactive)
NC1=CC(=O)C(=O)c2cccnc21	23.6% (active)
CCN1C(=O)N[C@@H]2C[C@H](C(=O)N3CCCC3)[C@H](C)[C@H](c3ccccc3)C[C@@H]21	2.71% (inactive)
O=C(N/N=C/c1ccc(Br)o1)c1cncc(Br)c1	-0.44% (inactive)
O=C(NS(=O)(=O)c1cccs1)[C@H]1O[C@@H](n2ccc(=O)[nH]c2=O)[C@H](O)[C@@H]1O	-0.49% (inactive)
NNC(=O)c1oc2nc(-c3ccccc3)cc(-c3ccco3)c2c1N	16.2% (inactive)
CC(C)[C@@H](C)/C=C/[C@@H](C)[C@H]1CC[C@@H]2[C@]1(C)CCC1[C@]23C=C[C@]2(C[C@@H](O)CC[C@]12C)N(c1ccc([N+](=O)[O-])cn1)O3 (stereo partly specified)	0.39% (inactive)
COc1ccc(S(=O)(=O)Nc2ccc3c(c2)C(=O)N([C@H](C)CO)C[C@H](C)[C@@H](CN(C)C)OCCCC[C@H](C)O3)cc1	-1.68% (inactive)

— PubChem BioAssay AID651800 (The Scripps Research Institute Molecular Screening Center, 2012)
